# About 83,000 compounds went through this panel and 20% of them were active in at least one assay; those are over-represented in the sample as a whole.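 Testing used 96-well plates and a 48-hour single-concentration exposure. Example: -40 means 40% of the starting cells died.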 Values without a mark were called inactive. The source made the active and inactive calls. Rule for the calls: active = growth percent below 10; inactive = the rest.
# Experiments:
# Assay in all cases: NCI-60 one-dose screen, 48 h (100 = growth as untreated, 0 = no growth, -100 = all killed)
# Conditions in all cases: 10 µM unless noted
# SR leukemia = system: SR leukemia
# RPMI-8226 leukemia = system: RPMI-8226 leukemia
# OVCAR-8 ovarian = system: OVCAR-8 ovarian
# OVCAR-5 ovarian = system: OVCAR-5 ovarian
# OVCAR-4 ovarian = system: OVCAR-4 ovarian
# SK-OV-3 ovarian = system: SK-OV-3 ovarian
# IGROV1 ovarian = system: IGROV1 ovarian
# OVCAR-3 ovarian = system: OVCAR-3 ovarian
# HS 578T breast = system: HS 578T breast
# NCI/ADR-RES ovarian = system: NCI/ADR-RES ovarian
SMILES,growth (SR leukemia),growth (RPMI-8226 leukemia),growth (OVCAR-8 ovarian),growth (OVCAR-5 ovarian),growth (OVCAR-4 ovarian),growth (SK-OV-3 ovarian),growth (IGROV1 ovarian),growth (OVCAR-3 ovarian),growth (HS 578T breast),growth (NCI/ADR-RES ovarian)
Nc1ccc(-c2csc(-n3[nH]c(=O)ccc3=O)n2)cc1,102%,97.3%,101%,108%,101%,112%,99%,113%,100%,94.4%
O=C(NCc1cccc(CNC(=O)Nc2nc3ccccc3[nH]2)c1)Nc1nc2ccccc2[nH]1,40.1%,-18.8% (active),-52.3% (active),-2.26% (active),-75.7% (active),-19% (active),13.7%,-42.3% (active),-15.3% (active),83.3%
O=C(O)COc1ccc(Cl)c(Cl)c1,93.7%,101%,105%,106%,113%,105%,107%,123%,123%,106%
Cc1ccc(N2C(=O)CCC2=O)cc1,104%,103%,108%,96.3%,103%,99.7%,113%,102%,99.4%,98.5%
Nc1[nH]n2cc(-c3ccc(F)cc3)nc2c1N=Nc1ccc(S(N)(=O)=O)cc1,66.5%,73.2%,79%,90.7%,80.9%,73.9%,61.9%,78.7%,66.8%,105%
C/C=C(/C)n1cnc2c(Nc3ccccn3)nc(Cl)nc21,105%,98.2%,100%,98.4%,105%,111%,103%,111%,97.8%,108%
Cc1ccc(/C=C(\C#N)n2nnc3cc(F)c(F)cc32)cc1,7.33% (active),4.53% (active),6.79% (active),-4.62% (active),46%,53.6%,2.76% (active),7.86% (active),36.1%,12.9%
CCN(CC)CCCN1C(=O)c2c(c(C)c3c(oc4ccc(O)cc43)c2C)C1=O,19.1%,-15.7% (active),-31.8% (active),103%,-35.5% (active),109%,75.2%,55.7%,81.2%,-62.9% (active)
CCOC(=O)c1[nH]c2c(c1C)-c1[nH]c(=O)c(S(=O)(=O)c3ccccc3)cc1SC2,39.4% [100 µM],33.3% [100 µM],25.3% [100 µM],89.6% [100 µM],5.79% [100 µM] (active),59.8% [100 µM],48.7% [100 µM],-15.1% [100 µM] (active),28.1% [100 µM],59.7% [100 µM]
Cc1ccc(CNc2ccc3nc(CCC(C)C)[nH]c3c2)cc1,85.9%,87.4%,89.9%,101%,85.1%,100%,77.4%,88.9%,96.3%,89.6%
COC(=O)c1c2c(c(C)[n+]([O-])c1C)C(=O)C(NCc1ccc(OC)cc1)=CC2=O,9.98% (active),23.6%,-15.2% (active),53%,-39.2% (active),99.2%,8.2% (active),-18.6% (active),84.8%,10.1%
COc1ccc(C(O)c2cc3c(N)c(C(=O)Nc4cccc(Cl)c4C)sc3nc2C)cc1 (stereo not given),0.176% (active),-2.02% (active),10.1%,35.5%,25.7%,11.6%,10.7%,-11% (active),13.6%,7.99% (active)
COc1ccc(C(=O)/C=C/c2ccc(Cl)cc2)cc1S(=O)(=O)Nc1c(N)nc(SC)[nH]c1=O,9.2% (active),10%,10.8%,86.3%,66.7%,97.4%,40.1%,10.1%,81.4%,97.5%
CCN(CC)CCN1C(=O)c2c(c(C)c3c(oc4ccc(O)cc43)c2C)C1=O,28.5%,-37.3% (active),-5.2% (active),97.6%,14.9%,101%,1.64% (active),-68.2% (active),72.9%,21.7%
CN(Cc1cnc2nc(N)nc(N)c2n1)c1ccc(C(=O)NC(CCC(=O)O)C(=O)O)cc1Br (stereo not given),34.1%,54.3%,45.5%,27.7%,75%,45.3%,40.9%,53.8%,96.7%,38.4%
Clc1ccc(-c2cc(-c3ccccc3)nc(NCCNc3ccnc4cc(Cl)ccc34)n2)cc1,29.2%,-25.3% (active),-55.9% (active),48.9%,-69.4% (active),100%,-61.3% (active),-90.6% (active),-17.5% (active),-63.4% (active)
CN1CCN(CCCOc2cccc3nc(Nc4ccc(F)c(F)c4)ccc23)CC1,0.217% (active),-14.5% (active),24.5%,-20.9% (active),39.3%,24.2%,-12.4% (active),8.36% (active),16.8%,12.1%
Cc1c(CN)cc(-c2ccc(Cl)cc2)n1-c1ccccc1,77.5%,66.7%,74.8%,80.9%,40.3%,85.4%,48.1%,106%,87.9%,88.1%
O=S(=O)(NCCNc1nccc(-c2c(-c3ccc(F)c(O)c3)nc3sccn23)n1)c1ccc(F)cc1,1.25% (active),11.5%,29%,67.9%,31.5%,36.1%,12.2%,39.4%,26.9%,92.6%
CN1C(=O)/C(=C/c2ccc(C(=O)Nc3ncc(Cc4cccc(Cl)c4)s3)cc2)SC1=S,85.2%,60.8%,64.1%,61.8%,52.9%,72.1%,61.9%,69%,74.6%,56.9%
O=S(=O)(NCCNc1nccc(-c2c(-c3cccc(O)c3)nc3occn23)n1)c1ccc(Br)cc1,7.33% (active),29.8%,31.3%,51%,36.8%,29.4%,4.48% (active),36%,21.8%,99.7%
N#Cc1ccc(O)c(C2=NCC(Cc3ccccc3)O2)c1 (stereo not given),60.8%,55.3%,37%,79.7%,22.3%,50.9%,43.2%,16.1%,90.7%,0.317% (active)
C/C(=N\O)c1ccc(NC(=O)CSc2nnc(-c3cc(-c4ccc(S(N)(=O)=O)cc4)nc4ccccc34)n2-c2ccccc2)cc1,24.2%,34.4%,59.4%,96.6%,91.6%,108%,63%,78%,61.7%,98.9%
O=S(=O)(Nc1cc(Sc2cccc3cccnc23)c(O)c2ccccc12)c1ccccc1,5.4% (active),-4.98% (active),9.56% (active),47.1%,-100% (active),52.1%,10.4%,-81.2% (active),40.3%,8.88% (active)
Cn1cc(-c2csc(-c3cn(CCCN4CCOCC4)c4ccccc34)n2)c2cccnc21,58.9%,59.5%,82.6%,84.7%,97.8%,102%,98.6%,96.3%,88%,91%
CN(C)CCN1C(=O)c2cccc3c(/C=C/CN4C(=O)c5cccc6cccc(c56)C4=O)ccc(c23)C1=O,-16.4% (active),-31.4% (active),-43.5% (active),-69% (active),-5.6% (active),109%,89.4%,114%,82.6%,24%
